We go through 8 compounds from PubChem BioAssay (NCI).

Compounds without any hit were thinned out: in the full panel of roughly 83,000, 20% have a hit.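 Single-dose data. Exposure time 48 hours. Values below 10 considered active.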 A number with no mark means an inactive call. Active and inactive are the calls of the source.

Among the test systems are NCI-H226 lung; NCI-H322M lung; HOP-62 NSCLC; NCI-H460 lung; HOP-92 NSCLC; NCI-H522 lung; A549/ATCC NSCLC; 786-0 renal; COLO 205 colon; DU-145 prostate; K-562 leukemia; MALME-3M melanoma; MDA-MB-231 breast; RXF 393 renal; SF-268 CNS; SF-295 CNS; SF-539 CNS; UACC-257 melanoma; M14 melanoma.
What all share (assay): NCI-60 one-dose screen, 48 h (100 = growth as untreated, 0 = no growth, -100 = all killed)
Details in all cases: 10 µM unless noted

Take `CCOC(=O)c1c(C)n2c(=O)cc(C)c3c(OC(C)=O)c(OC(C)=O)cc1c32`: the growth is 102% in the assay with NCI-H226 lung; 79.9% in the assay on NCI-H322M lung; 81.4% in the assay on HOP-62 NSCLC; 40.8% in the assay with NCI-H460 lung; 71.8% in the assay with HOP-92 NSCLC; 55.3% in the assay on NCI-H522 lung. The growth in the assay on A549/ATCC NSCLC is 79.8%; in the assay on 786-0 renal, 81.3%; with COLO 205 colon, 74.1%; in the assay with DU-145 prostate, 67.3%; with K-562 leukemia it was 22.3%; in the assay with MALME-3M melanoma it was 75%. Besides, the growth was 86.7% with MDA-MB-231 breast; 73.8% with RXF 393 renal; 49.6% in the assay on SF-268 CNS; 94.8% in the assay on SF-295 CNS; 72.1% in the assay with SF-539 CNS; 108% with UACC-257 melanoma. The growth in the assay with M14 melanoma was 83.2%.
On to `CCOC(=O)c1c(C)c2c(n1Cc1ccccc1)CSc1cc(C#N)c(=O)[nH]c1-2`, for which the growth with NCI-H226 lung is 89.6% [100 µM]; in the assay with NCI-H322M lung it was 78.6% [100 µM]; in the assay with HOP-62 NSCLC, 58.7% [100 µM]; with NCI-H460 lung it was 67% [100 µM]; with HOP-92 NSCLC, -18.5% [100 µM] (active); with NCI-H522 lung it was 87% [100 µM]. For the same compound, the growth with A549/ATCC NSCLC is 75.1% [100 µM]; in the assay with 786-0 renal, 19.8% [100 µM]; with COLO 205 colon, 60.4% [100 µM]; with DU-145 prostate it was 83.9% [100 µM]; in the assay on K-562 leukemia it was 75.5% [100 µM]; in the assay on MALME-3M melanoma, 55% [100 µM]. Moreover, the growth in the assay with MDA-MB-231 breast was 54.8% [100 µM]; in the assay with RXF 393 renal it was 26.6% [100 µM]; in the assay on SF-268 CNS it was 67.5% [100 µM]; in the assay with SF-295 CNS it was 43.6% [100 µM]; in the assay on SF-539 CNS, 52.6% [100 µM]; with UACC-257 melanoma, 121% [100 µM]. The growth with M14 melanoma is 90.4% [100 µM].
On to `Cn1nc(-c2ccc(Cl)cc2)nc2c(=O)n(C)c(=O)nc1-2`, for which the growth in the assay on NCI-H226 lung is -51.4% (active); with NCI-H322M lung, -68.5% (active); in the assay on HOP-62 NSCLC, -72.9% (active); in the assay on NCI-H460 lung, 0.75% (active); in the assay on HOP-92 NSCLC it was -28.9% (active); with NCI-H522 lung, -75.4% (active). For the same compound, the growth in the assay on A549/ATCC NSCLC was -25.2% (active); in the assay on 786-0 renal it was -82.2% (active); with COLO 205 colon, -90.6% (active); with DU-145 prostate it was -97.5% (active); with K-562 leukemia, -52.7% (active); with MALME-3M melanoma, -90.1% (active). Besides, the growth was -24.9% (active) with MDA-MB-231 breast; -30.8% (active) in the assay on RXF 393 renal; -19.8% (active) in the assay with SF-268 CNS; -29.6% (active) in the assay with SF-295 CNS; -99.2% (active) in the assay on SF-539 CNS; -83.4% (active) in the assay on UACC-257 melanoma. Further, the growth in the assay on M14 melanoma was -91.9% (active).
For the compound `CCCNNC(=O)c1ccc(CNC(=O)/C=C/c2ccccc2)cc1`, the growth in the assay with NCI-H226 lung is 73.4% [2.5 µM]; in the assay with NCI-H322M lung it was 34.5% [2.5 µM]; in the assay with HOP-62 NSCLC, 20.3% [2.5 µM]; in the assay with NCI-H460 lung, 40.2% [2.5 µM]; in the assay on HOP-92 NSCLC, 25.6% [2.5 µM]; with NCI-H522 lung, 38.3% [2.5 µM]. Further, the growth in the assay with A549/ATCC NSCLC is 34.8% [2.5 µM]; in the assay on 786-0 renal it was 33.1% [2.5 µM]; in the assay with COLO 205 colon, -16.5% [2.5 µM] (active); in the assay on DU-145 prostate, 37% [2.5 µM]; in the assay with K-562 leukemia, 15% [2.5 µM]; in the assay with MALME-3M melanoma, 30.1% [2.5 µM]. Also, the growth in the assay with MDA-MB-231 breast is 55.7% [2.5 µM]; in the assay with RXF 393 renal, 1.56% [2.5 µM] (active); in the assay on SF-268 CNS it was 52.6% [2.5 µM]; in the assay with SF-295 CNS, 33.3% [2.5 µM]; in the assay on SF-539 CNS, 44.2% [2.5 µM]; in the assay with UACC-257 melanoma, 24.1% [2.5 µM]. The growth in the assay on M14 melanoma is 29.9% [2.5 µM].
Turning to `COc1cccc2cc(N(C)c3ncnc4ccccc34)ccc12`, the growth in the assay on NCI-H226 lung is 46.2%; with NCI-H322M lung, 48%; with HOP-62 NSCLC, 23.3%; with NCI-H460 lung it was 4.58% (active); in the assay on HOP-92 NSCLC, 28.1%; in the assay with NCI-H522 lung, -9.69% (active). For the same compound, the growth in the assay on A549/ATCC NSCLC was 13.5%; with 786-0 renal it was 29.5%; in the assay with COLO 205 colon, -13.8% (active); in the assay with DU-145 prostate it was 10.3%; in the assay with K-562 leukemia, 9.92% (active); with MALME-3M melanoma it was 39.4%. Further, the growth in the assay on MDA-MB-231 breast is 31.3%; in the assay with RXF 393 renal, 25.9%; in the assay with SF-268 CNS it was 30.2%; in the assay on SF-295 CNS it was 11%; in the assay with SF-539 CNS it was -28.5% (active); in the assay with UACC-257 melanoma, 25.3%. In addition, the growth with M14 melanoma is 14.3%.
Regarding `CCN=c1sc2c(n1NC(=O)c1cc3ccc1CCc1ccc(cc1)CC3)C(=O)c1ccccc1C2=O`, the growth with NCI-H226 lung is 73%; in the assay on NCI-H322M lung, 80.5%; in the assay with HOP-62 NSCLC it was -58.6% (active); in the assay with NCI-H460 lung it was 9.62% (active); with HOP-92 NSCLC, -9.79% (active); in the assay with NCI-H522 lung it was -34.8% (active). Besides, the growth with A549/ATCC NSCLC was -38.8% (active); with 786-0 renal, -90.4% (active); in the assay on COLO 205 colon, 42.6%; in the assay with DU-145 prostate, -91.4% (active); with K-562 leukemia it was -28.5% (active); with MALME-3M melanoma, -87.4% (active). The growth in the assay with MDA-MB-231 breast was -7.49% (active); with RXF 393 renal, -87.2% (active); in the assay on SF-268 CNS, -10.6% (active); with SF-295 CNS it was 31%; in the assay on SF-539 CNS, -94.4% (active); in the assay with UACC-257 melanoma, -90.5% (active). The growth in the assay on M14 melanoma was -93.5% (active).
Regarding `CCN1C(=O)N(CC)C2C1NC(=S)N2/N=C/C=C/c1cccs1` (stereo unspecified), the growth is 64.5% with NCI-H226 lung; 50.9% with NCI-H322M lung; 51.1% with HOP-62 NSCLC; 7.03% (active) with NCI-H460 lung; 88.8% in the assay on HOP-92 NSCLC; -5.25% (active) in the assay on NCI-H522 lung. For the same compound, the growth was 24.9% with A549/ATCC NSCLC; 43.1% in the assay with 786-0 renal; 18.3% in the assay with COLO 205 colon; 23% in the assay on DU-145 prostate; 11.2% with K-562 leukemia; 45.5% with MALME-3M melanoma. In addition, the growth with MDA-MB-231 breast is 26.6%; with RXF 393 renal it was -5.1% (active); in the assay on SF-268 CNS, 66.2%; with SF-295 CNS, 16.2%; in the assay with SF-539 CNS, -16% (active); with UACC-257 melanoma it was 63.1%. Moreover, the growth in the assay on M14 melanoma was 12.3%.
`O=C(Nc1ncc(Cc2ccc(Cl)cc2)s1)c1ccc2c(c1)OCCO2`: the growth was 23.5% with NCI-H226 lung; 46.8% in the assay on NCI-H322M lung; 8% (active) in the assay on NCI-H460 lung; 60.6% in the assay with HOP-92 NSCLC; 2.46% (active) with NCI-H522 lung; 18% with A549/ATCC NSCLC. The growth was 38.7% in the assay on 786-0 renal; -13.7% (active) in the assay with COLO 205 colon; 16.6% in the assay with DU-145 prostate; 8.41% (active) in the assay on K-562 leukemia; 57.8% in the assay with MALME-3M melanoma; 10.9% in the assay with MDA-MB-231 breast. The growth in the assay with RXF 393 renal was 3.74% (active); with SF-268 CNS, 42.9%; in the assay on SF-295 CNS, 11.7%; in the assay on SF-539 CNS, -4.99% (active); with UACC-257 melanoma, 44.1%; in the assay on M14 melanoma, 17.3%.
